# Reference: PubChem BioAssay (NCATS)
# Records with an inconclusive call do not appear. A call without a number means that no potency is given here. Calls of active or inactive are those of the source. Unless noted, calls follow the shape of the dose curve; as a rule, active = well fitted curve in the direction sought with a large enough effect; inconclusive = small, poorly fitted or top-dose-only effect, or another doubt; inactive = no such curve, though single readings can be large; an effect the other way counts as inactive or inconclusive.
# Tests used:
# [1] = molecular target: Aldehyde dehydrogenase, mitochondrial (Homo sapiens) (UniProt P05091); experiment: qHTS for Inhibitors of the Aldehyde Dehydrogenase Family (ALDH2) Confirmatory screens (AID 2061303; active = well fitted inhibition curve with a large enough effect; title and protocol of this record describe different tests; also: nearly all actives have a fitted effect of over 45% in size; also: potency is read from the fitted curve at half-maximal effect)
# [2] = molecular target: Aldehyde dehydrogenase, mitochondrial (Homo sapiens) (UniProt P05091); experiment: qHTS for Inhibitors of the Aldehyde Dehydrogenase Family (ALDH2) Primary screen (AID 2061308); also: nearly all actives have a fitted effect of over 55% in size
# [3] = molecular target: Retinaldehyde dehydrogenase 3 (Homo sapiens) (UniProt P47895); experiment: qHTS for Inhibitors of the Aldehyde Dehydrogenase Family (ALDH1A3) Primary screen (AID 2061315)
# [4] = molecular target: Aldehyde dehydrogenase 1A1 (Homo sapiens) (UniProt P00352); experiment: qHTS for Inhibitors of the Aldehyde Dehydrogenase Family (ALDH1A1) Confirmatory screens (AID 2061316); also: nearly all actives have a fitted effect of over 65% in size; also: potency is read from the fitted curve at half-maximal effect
# [5] = molecular target: Retinaldehyde dehydrogenase 3 (Homo sapiens) (UniProt P47895); experiment: qHTS for Inhibitors of the Aldehyde Dehydrogenase Family (ALDH1A3) Confirmatory screens (AID 2061311); also: nearly all actives have a fitted effect of over 60% in size; also: potency is read from the fitted curve at half-maximal effect
# [6] = molecular target: Retinaldehyde dehydrogenase 3 (Homo sapiens) (UniProt P47895); experiment: qHTS for Inhibitors of the Aldehyde Dehydrogenase Family (ALDH1A3) Validation screen (AID 2061312); also: potency is read from the fitted curve at half-maximal effect; nearly all actives have a fitted effect of over 45% in size
# [7] = molecular target: Retinal dehydrogenase 2 (Homo sapiens) (UniProt O94788); experiment: qHTS for Inhibitors of the Aldehyde Dehydrogenase Family (ALDH1A2) Confirmation screens (AID 2061314); also: nearly all actives have a fitted effect of over 65% in size; also: potency is read from the fitted curve at half-maximal effect
smiles,measurement,setting,value
O=S(=O)(Nc1ccc(O)c(NS(=O)(=O)c2ccccc2)c1)c1ccccc1,Potency,[1],inactive
same,Potency,[2],inactive
same,Potency,[3],inactive
same,Potency,[4],2.83 µM (active)
CC1(C)CCC(C)(C)c2cc3c(cc21)Sc1ccccc1N=C3c1ccc(C(=O)O)cc1,Potency,[1],inactive
same,Potency,[5],inactive
same,Potency,[6],6.31 µM (active)
same,Potency,[7],inactive
same,Potency,[3],inactive
CCOC(=O)Cn1c(=O)oc2cc(S(=O)(=O)N3CCN(c4ccc(C(C)=O)cc4)CC3)ccc21,Potency,[1],7.08 µM (active)
same,Potency,[5],0.355 µM (active)
same,Potency,[7],inactive
CCOC(=O)c1ccc(N2CCN(c3cccc(Cl)c3)CC2)c(NC(=O)Nc2ccc(Cl)cc2)c1,Potency,[1],inactive
same,Potency,[5],inactive
same,Potency,[7],inactive
same,Potency,[4],inactive
N#Cc1nc(NCC(F)F)nc(Nc2cc(F)cc(F)c2)n1,Potency,[1],inactive
same,Potency,[2],inactive
same,Potency,[3],inactive
same,Potency,[4],inactive
Cn1nnnc1Sc1ncnc2scc(-c3ccc([N+](=O)[O-])cc3)c12,Potency,[1],inactive
same,Potency,[2],inactive
same,Potency,[3],inactive
COc1ccc(Cn2c(=O)[nH]c3cc(C(=O)N4CCN(c5ccccc5)CC4)ccc3c2=O)cc1,Potency,[1],inactive
same,Potency,[5],inactive
same,Potency,[7],inactive
same,Potency,[4],inactive
Cc1cccc(-c2ccc(C=O)cc2)c1,Potency,[1],12.6 µM (active)
same,Potency,[5],0.047 µM (active)
same,Potency,[7],39.8 µM (active)
same,Potency,[4],9.37 µM (active)
COc1ccc(CNC(=O)c2cc3c(=O)n(Cc4ccc(OC)cc4)ccc3nc2C)cc1,Potency,[1],inactive
same,Potency,[5],inactive
same,Potency,[7],inactive
same,Potency,[4],inactive
NCCCNc1ncnc2ccc(-c3ccc4c(c3)OCO4)cc12,Potency,[1],inactive
same,Potency,[2],inactive
same,Potency,[4],11.3 µM (active)
O=C(Nc1cccc(C(F)(F)F)c1)c1cc(-c2ccc(Cl)cc2)on1,Potency,[1],inactive
same,Potency,[5],inactive
same,Potency,[7],inactive
O=c1[nH]c2ccc(NCc3ccc(-c4ccc(F)cc4)o3)cc2[nH]1,Potency,[1],0.914 µM (active)
same,Potency,[5],inactive
same,Potency,[7],inactive
COc1ccccc1Nc1cc2ccccc2c(=O)[nH]1,Potency,[1],inactive
same,Potency,[5],0.318 µM (active)
same,Potency,[7],inactive
CC(C)Sc1ncc(Cl)c(C(=O)Nc2nc3ccc(S(C)(=O)=O)cc3s2)n1,Potency,[1],inactive
same,Potency,[5],inactive
same,Potency,[7],inactive
same,Potency,[4],inactive
COc1cccc(-c2cccc(C(=O)N3CCN(C(=O)Nc4ccccc4)CC3)c2)c1,Potency,[1],inactive
same,Potency,[5],inactive
same,Potency,[7],inactive
CCOc1ccc(NC(=O)N2CCN(c3ccc(Cl)c(Cl)c3)CC2)cc1,Potency,[1],inactive
same,Potency,[5],inactive
same,Potency,[7],inactive
same,Potency,[4],inactive
Cc1cc(C)nc(NC(=C(C#N)C#N)N2CCN(c3cccc(C(F)(F)F)c3)CC2)c1,Potency,[1],14.2 µM (active)
same,Potency,[2],inactive
same,Potency,[3],inactive
O=C(NCc1ccc(F)cc1)c1ccc2nnc(-c3cccc(C(F)(F)F)c3)n2c1,Potency,[1],inactive
same,Potency,[5],inactive
same,Potency,[7],inactive
same,Potency,[4],inactive
O=C(CN1CCCN(S(=O)(=O)c2ccc(Br)cc2)CC1)Nc1cccc(C(F)(F)F)c1,Potency,[1],1.15 µM (active)
same,Potency,[5],6.47 µM (active)
same,Potency,[7],25.1 µM (active)
same,Potency,[4],1.45 µM (active)
CC(C)c1ccc(S(=O)(=O)c2cnc(SCC(=O)Nc3ccc4c(c3)OCCO4)[nH]c2=O)cc1,Potency,[1],inactive
same,Potency,[5],inactive
same,Potency,[7],10.1 µM (active)
same,Potency,[3],inactive
CCN(CC)c1nc2ccccc2nc1C(=O)Nc1ccc(C(C)=O)cc1,Potency,[1],inactive
same,Potency,[5],inactive
same,Potency,[7],inactive
same,Potency,[4],inactive
COc1cccc(N2CCN(c3nc(C(=O)NCc4cccc(C)c4)cs3)CC2)c1,Potency,[1],inactive
same,Potency,[5],inactive
same,Potency,[7],inactive
CC(=O)Nc1sc2c(c1-c1nc3ccccc3s1)CN(C1COC1)C2,Potency,[1],12.7 µM (active)
same,Potency,[5],8.96 µM (active)
same,Potency,[7],8.96 µM (active)
same,Potency,[3],inactive
same,Potency,[4],2.52 µM (active)
CN(c1ccccc1)c1ccc(CNc2nn3c(=O)c4ccccc4nc3s2)cc1,Potency,[1],11.2 µM (active)
same,Potency,[5],12.6 µM (active)
same,Potency,[7],inactive
same,Potency,[3],inactive
same,Potency,[4],8.96 µM (active)
O=C(Nc1ccc2c(c1)OCO2)Nc1nnc(-c2ccncc2)s1,Potency,[1],inactive
same,Potency,[2],inactive
same,Potency,[3],inactive
same,Potency,[4],inactive
COc1ccc(NC(c2nnc(-c3ccccc3)o2)c2ccccc2F)cc1Cl (centres undefined),Potency,[1],inactive
same,Potency,[5],inactive
same,Potency,[7],inactive
same,Potency,[4],inactive
Cc1noc2c(NCCc3ccccn3)cc(-c3ccccn3)nc12,Potency,[1],inactive
same,Potency,[5],14.1 µM (active)
Cc1nc(CNc2ncnc3ccc(-c4ccoc4C)cc23)cs1,Potency,[1],inactive
same,Potency,[2],inactive
same,Potency,[3],inactive
Cc1ccc(NC(=O)N2CCN(c3ccc(Cl)c(Cl)c3)CC2)cc1,Potency,[1],inactive
same,Potency,[5],inactive
same,Potency,[7],inactive
same,Potency,[4],inactive
CCOc1ccc(CCNC(=O)c2ccc(N3N=C(C)CC3=O)cc2)cc1OCC,Potency,[1],1.26 µM (active)
same,Potency,[5],0.1 µM (active)
same,Potency,[7],0.896 µM (active)
same,Potency,[3],inactive
same,Potency,[4],0.896 µM (active)
Cc1ccc(-n2nc(C)c3c(C(=O)Nc4ccc(Br)c(C)c4)cc(C)nc32)cc1,Potency,[1],inactive
same,Potency,[5],inactive
same,Potency,[7],inactive
CCn1cc2nc(SCc3ccc(F)cc3)n(CCc3ccccc3)c(=O)c2n1,Potency,[1],14.1 µM (active)
same,Potency,[5],0.562 µM (active)
same,Potency,[7],7.94 µM (active)
same,Potency,[4],inactive
O=C(Nc1ccc([S+](=O)([O-])Nc2nccs2)cc1)c1ccccn1,Potency,[1],inactive
same,Potency,[2],inactive
same,Potency,[3],inactive
same,Potency,[4],inactive
O=C(Nc1cccc(-c2nn3c(=O)cc(N4CCNCC4)nc3s2)c1)c1ccncc1,Potency,[1],7.08 µM (active)
same,Potency,[5],28.2 µM (active)
same,Potency,[7],14.1 µM (active)
same,Potency,[3],inactive
same,Potency,[4],3.18 µM (active)
Cc1ccc(NC(=O)c2cc(-c3ccc(Br)s3)nc3ccccc23)cc1F,Potency,[1],inactive
same,Potency,[5],inactive
same,Potency,[7],inactive
same,Potency,[4],inactive
CCc1cc(N2CCOC(c3ccc4cc(OC)ccc4c3)C2)nc(C)n1 (centres undefined),Potency,[1],inactive
same,Potency,[5],inactive
same,Potency,[7],inactive
same,Potency,[4],inactive
COc1ccc(CN(Cc2ccccc2)C(=O)c2ccccc2N)cc1COc1ccc(NC(C)=O)cc1,Potency,[1],inactive
same,Potency,[2],inactive
same,Potency,[3],inactive
O=C(Nc1ccc(N2CCOCC2)c(F)c1)Nc1nnc(-c2ccncc2)s1,Potency,[1],inactive
same,Potency,[2],inactive
same,Potency,[3],inactive
COc1ccc(N2CCN(C(=S)Nc3cc(C)ccn3)CC2)cc1,Potency,[1],10.1 µM (active)
same,Potency,[5],22.5 µM (active)
same,Potency,[7],12.7 µM (active)
same,Potency,[4],3.18 µM (active)
CCN1c2cc(C(=O)Nc3ccc(C#N)cc3)ccc2C(=O)N2CCCCCC21 (centres undefined),Potency,[1],inactive
same,Potency,[4],6.47 µM (active)
COc1ccc(-n2cc(C(=O)Nc3cc(F)ccc3F)c3ccccc3c2=O)cc1,Potency,[1],inactive
same,Potency,[7],inactive
same,Potency,[4],11.5 µM (active)
CC(=O)Nc1sc2c(c1-c1nc3ccccc3s1)CCN(Cc1ccccc1)C2,Potency,[1],inactive
same,Potency,[5],25.1 µM (active)
same,Potency,[3],inactive
COC(=O)c1ccc(NC(=O)CN2CCN(c3ccc(Cl)cc3)CC2)cc1,Potency,[1],18.2 µM (active)
same,Potency,[7],18.2 µM (active)
CC(=O)Nc1sc2c(c1-c1nc3ccccc3s1)CNCC2,Potency,[1],20.1 µM (active)
same,Potency,[3],inactive
same,Potency,[4],8.96 µM (active)
O=S1(=O)N=C(Sc2ccc3c(c2)OCCO3)c2ccccc21,Potency,[1],inactive
same,Potency,[3],inactive
CC(C)NS(=O)(=O)c1ccc(OCC(=O)N2CCN(c3ccccc3F)CC2)cc1,Potency,[1],inactive
same,Potency,[7],inactive
O=C1Nc2ccccc2/C1=C\c1ccc(O)c(Cl)c1,Potency,[1],10.1 µM (active)
same,Potency,[7],10.1 µM (active)
same,Potency,[3],inactive
Oc1ccc(Nc2nc(-c3ccncc3)nc3ccccc23)cc1F,Potency,[1],inactive
same,Potency,[3],inactive
COc1ccc(C2=Nn3c(nnc3-c3ccccc3OC)SC2)c(OC)c1,Potency,[1],inactive
same,Potency,[5],inactive
same,Potency,[3],inactive
same,Potency,[4],14.2 µM (active)
COc1ccc(S(=O)(=O)N2CCC3(CC2)CC(CC(=O)NC2CC2)CCO3)cc1 (centres undefined),Potency,[1],inactive
same,Potency,[7],inactive
O=C(Nc1cccnc1)c1ccco1,Potency,[1],12.7 µM (active)
same,Potency,[3],inactive
same,Potency,[4],6.34 µM (active)
N#Cc1c(-c2cccc(Br)c2)no[n+]1[O-],Potency,[1],inactive
same,Potency,[7],3.57 µM (active)
same,Potency,[3],inactive
same,Potency,[4],12.7 µM (active)
O=C1c2ccccc2NC(c2ccc(-c3cccs3)o2)N1O (centres undefined),Potency,[1],11.2 µM (active)
same,Potency,[7],7.98 µM (active)
same,Potency,[3],inactive
same,Potency,[4],6.34 µM (active)
COc1cc(O)c(C(CC(=O)N2CCN(c3ccc(F)cc3)CC2)c2ccc3c(c2)OCO3)c(OC)c1 (centres undefined),Potency,[1],17.8 µM (active)
same,Potency,[5],12.7 µM (active)
same,Potency,[3],inactive
[O-][n+]1onc(-c2ccccc2)c1CO,Potency,[1],inactive
same,Potency,[7],inactive
same,Potency,[3],inactive
O=C(NCCN1CCN(c2ccccc2)CC1)Nc1cccc(Br)c1,Potency,[1],inactive
same,Potency,[7],inactive
O=C(CCC#CCSc1nnc(-c2cccc3ccccc23)o1)c1ccccc1,Potency,[1],20.1 µM (active)
same,Potency,[3],inactive
O=C1c2ccccc2NC(c2ccc(-c3cccc(F)c3)o2)N1O (centres undefined),Potency,[1],20.1 µM (active)
same,Potency,[3],inactive
same,Potency,[4],6.34 µM (active)
COc1cc(F)ccc1-c1ccnc2nc(Cc3ccc(F)cc3)nn12,Potency,[1],inactive
same,Potency,[4],inactive
CCN(CC)c1ccc(NC(=O)Nc2ccc(C(C)=O)cc2)cc1,Potency,[1],inactive
same,Potency,[7],inactive
same,Potency,[3],inactive
NC(=O)c1c(NC(=O)c2ccco2)sc2c1CCCC2,Potency,[1],8.96 µM (active)
same,Potency,[7],10.1 µM (active)
same,Potency,[3],inactive
same,Potency,[4],3.57 µM (active)
COC(=O)[C@H](Cc1ccc(OC)cc1)NC(=O)[C@@H]1CNCCN1S(=O)(=O)c1ccccc1,Potency,[1],inactive
same,Potency,[7],inactive
CC(=O)N1CCN(c2nc(-c3ccc(Br)cc3)cs2)CC1,Potency,[1],25.1 µM (active)
same,Potency,[5],12.6 µM (active)
same,Potency,[3],inactive
same,Potency,[4],inactive
Brc1ccc(-c2ccc(C3Nc4cccc5cccc(c45)N3)o2)cc1,Potency,[1],0.896 µM (active)
same,Potency,[5],7.12 µM (active)
same,Potency,[4],10.1 µM (active)
COc1ccc(S(=O)(=O)N2C[C@@H](Oc3ccccc3)C[C@@H]2C(=O)N2CCOCC2)cc1,Potency,[1],inactive
same,Potency,[7],inactive
COc1ccc(C2Nc3ccccc3C(=O)N2Cc2ccco2)cc1COc1ccccc1 (centres undefined),Potency,[1],inactive
same,Potency,[5],inactive
same,Potency,[3],inactive
O=C(NC1CC(=O)N(c2ccccc2)C1)c1ccc(S(=O)(=O)N2CCOCC2)cc1 (centres undefined),Potency,[1],inactive
same,Potency,[7],inactive
O=C(OCC#CCSc1nnc(-c2cccc3ccccc23)o1)c1ccco1,Potency,[1],6.34 µM (active)
same,Potency,[3],inactive
same,Potency,[4],6.34 µM (active)
Cc1ccsc1CN(C)c1ncnc2ccc(-c3ccoc3C)cc12,Potency,[1],inactive
same,Potency,[7],11.3 µM (active)
same,Potency,[3],inactive
